A short description of assay [1]: cAMP Responsive Elements (CRE) small molecule antagonists, cell-based qHTS assay: qHTS cell viability counter screen (AID 2060913). Further: nearly all actives have a fitted effect of over 40% in size. The method in brief: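 Steps: cells plated and held 18 hrs at 37 C/5% CO2; compounds and NKH477 (0.25 uM final) added; 3 hrs incubation; reporter substrate read; CellTiter-Glo added to measure cytotoxicity by luminescence.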
(Quantitative high-throughput screening tests each substance at several concentrations.)

Assay [2] is described as follows: cAMP Responsive Elements (CRE) small molecule agonists, cell-based qHTS assay: qHTS cell viability counter screen (AID 2060914).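 Further: viability read after 3 h of compound exposure; nearly all actives have a fitted effect of over 50% in size.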 In short, it runs like this:
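CRE-bla HEK 293T cells, plated 18 h at 37 °C, were exposed to compounds for 3 h at 37 °C/5% CO2. Viability was then measured in the same wells by CellTiter-Glo luminescence after 30 min at room temperature.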

Where “and” joins values, the source holds several entries; their conditions need not be identical. Equal values may be shown once. Records with an inconclusive call do not appear. Calls of active or inactive are those of the source. The call rests on the fitted dose curve; in most records, active means well fitted cell-killing curve with a large enough effect in the repeat runs; inconclusive means weak or mixed curves, or effect the other way; inactive means flat fitted curve, though single readings scatter.
Potency means the concentration at half of the fitted maximal effect.

For `Cc1cccc2sc3nncn3c12`, the Potency entry in assay [1] and in assay [2] was “inactive” in each case.

`ClCCOCCCl`: the Potency entry in assay [1] and in assay [2] was “inactive” throughout.

`C[C@H]1CCCC(=O)CCC/C=C/c2cc(O)cc(O)c2C(=O)O1`: the Potency entry in assay [1] and in assay [2] was “inactive” throughout.

In the case of `CC(O)(CS(=O)(=O)c1ccc(F)cc1)C(=O)Nc1ccc(C#N)c(C(F)(F)F)c1` (configuration not stated), the Potency result in assay [1] and in assay [2] was “inactive” throughout.

As to `Nc1ccc(Cc2ccc(N)cc2)cc1`, the Potency result in assay [1] and in assay [2] was “inactive” in each case.

As for `O=c1[nH]oc2c1CCNC2`, the Potency result in assay [1] and in assay [2] was “inactive” each time.

For `NNCCO`, the Potency entry in assay [1] and in assay [2] was “inactive” each time.

On to `C[C@]12C=CC3=C4CCC(=O)C=C4CC[C@H]3[C@@H]1CC[C@@H]2O`, for which the Potency entry in assay [1] and in assay [2] was “inactive” in each case.

`CC(=O)/C=C/c1ccc2c(c1)OCO2`: the Potency entry in assay [1] and in assay [2] was “inactive” each time.

In the case of `N#Cc1ccncc1`, the Potency result in assay [1] and in assay [2] was “inactive” each time.

Consider `CS(=O)(=O)Cl`, for which the Potency result in assay [1] and in assay [2] was “inactive” throughout.

Take `CCOC(=O)COc1cc(-c2nn(C)c(OC(F)F)c2Cl)c(F)cc1Cl`: the Potency entry in assay [1] and in assay [2] was “inactive” throughout.

In the case of `C1CS1`, the Potency result in assay [1] and in assay [2] was “inactive” throughout.

For the compound `C[C@@H]1CC2=CC(=O)CC[C@@H]2[C@H]2CC[C@@]3(C)[C@@H](CC[C@]3(C)O)[C@@H]21`, the Potency entry in assay [1] and in assay [2] was “inactive” throughout.

`CCOc1nc(F)cc2nc(S(=O)(=O)Nc3c(Cl)cccc3Cl)nn12`: the Potency result in assay [1] and in assay [2] was “inactive” each time.

As to `Cc1cccc(N)c1`, the Potency result in assay [1] and in assay [2] was “inactive” each time.

Consider `COP(=O)(CCC(=O)NCO)OC`, for which the Potency entry in assay [1] and in assay [2] was “inactive” each time.

Consider `CCSC(=O)Cl`, for which the Potency entry in assay [1] and in assay [2] was “inactive” in each case.

Regarding `CSc1nnc(C(C)(C)C)c(=O)n1N`, the Potency result in assay [1] and in assay [2] was “inactive” in each case.

As for `C=CC(=O)[O][Sn]([CH2]CCC)([CH2]CCC)[CH2]CCC`, the Potency is 8.63 µM (active) in assay [1] and 6.86 µM (active) in assay [2].

On to `O=[N+]([O-])/N=C1\NCCN1Cc1ccc(Cl)nc1`, for which the Potency entry in assay [1] and in assay [2] was “inactive” in each case.

`CCNc1nc(NCC)nc(SC)n1`: the Potency entry in assay [1] and in assay [2] was “inactive” in each case.

Regarding `CCOC(=O)C(Cl)C(C)=O` (configuration not stated), the Potency result in assay [1] and in assay [2] was “inactive” in each case.

On to `CC(C)CCON=O`, for which the Potency result in assay [1] and in assay [2] was “inactive” each time.

As to `CN1CCc2cc(Cl)c(O)cc2[C@H]2c3ccccc3CC[C@@H]21`, the Potency result in assay [1] and in assay [2] was “inactive” throughout.

For `O=S(=O)(c1ccccc1)c1ccccc1`, the Potency result in assay [1] and in assay [2] was “inactive” each time.

For `Cc1cccc(N)c1C`, the Potency result in assay [1] and in assay [2] was “inactive” in each case.

For `CCOCN(C(=O)CCl)c1c(C)cccc1CC`, the Potency entry in assay [1] and in assay [2] was “inactive” throughout.

Turning to `CC(C)(C)C(=O)C(Oc1ccc(Cl)cc1)n1cncn1` (configuration not stated), the Potency entry in assay [1] and in assay [2] was “inactive” each time.

For the compound `N#CC(O)c1ccccc1` (configuration not stated), the Potency result in assay [1] and in assay [2] was “inactive” each time.

As to `Cc1nnc(-c2ccccc2)c(=O)n1N`, the Potency result in assay [1] and in assay [2] was “inactive” each time.

For the compound `COc1ccc2c3c1O[C@H]1[C@@H](O)C=C[C@H]4[C@@H](C2)N(C)CC[C@@]341`, the Potency entry in assay [1] and in assay [2] was “inactive” in each case.

With `ClC1=C(Cl)[C@]2(Cl)[C@@H]3[C@@H](Cl)[C@H](Cl)C[C@@H]3[C@@]1(Cl)C2(Cl)Cl`, the Potency result in assay [1] and in assay [2] was “inactive” throughout.

Consider `[Cl-].[Cl-].[Hg+2]`, for which the Potency in assay [1] was 19.2 µM (active) and 8.63 µM (active); in assay [2] it was 21.6 µM (active) and 12.2 µM (active).

On to `CCCCCCCCCCCCCCCCCC(=O)O`, for which the Potency entry in assay [1] and in assay [2] was “inactive” throughout.

As to `CCOC(=O)COc1ccc(Cl)cc1Cl`, the Potency result in assay [1] and in assay [2] was “inactive” throughout.

For `CCN(CCO)CCO`, the Potency entry in assay [1] and in assay [2] was “inactive” in each case.

As to `CCC(C)(C)c1ccc(O)c(C(C)(C)CC)c1`, the Potency was 27.3 µM (active) in assay [1]; 30.3 µM (active) and 24.3 µM (active) in assay [2].

For `O=C(Cl)C(Cl)(Cl)Cl`, the Potency entry in assay [1] and in assay [2] was “inactive” throughout.

`Cc1nnc2n1-c1sc(CCc3ccc(CC(C)C)cc3)cc1C(c1ccccc1Cl)=NC2C` (configuration not stated): the Potency entry in assay [1] and in assay [2] was “inactive” in each case.

In the case of `O=P1(NCCCl)OCCCN1CCCl` (configuration not stated), the Potency result in assay [1] and in assay [2] was “inactive” in each case.

For the compound `CCN(CC)N=O`, the Potency entry in assay [1] and in assay [2] was “inactive” each time.

With `C[N+](C)(C)CC(=O)[O-]`, the Potency entry in assay [1] and in assay [2] was “inactive” each time.

Consider `ClC1=C(Cl)[C@]2(Cl)[C@H]3[C@H]([C@H]4C=C[C@H]3C4)[C@@]1(Cl)C2(Cl)Cl`, for which the Potency result in assay [1] and in assay [2] was “inactive” throughout.

`OCc1ccco1`: the Potency entry in assay [1] and in assay [2] was “inactive” throughout.

`CCCCCBr`: the Potency result in assay [1] and in assay [2] was “inactive” each time.

Regarding `CCN(CC)C1CCCCC1`, the Potency entry in assay [1] and in assay [2] was “inactive” in each case.

As for `CCCCCCCCSC(=O)Oc1cc(Cl)nnc1-c1ccccc1`, the Potency entry in assay [1] and in assay [2] was “inactive” throughout.

`CC(=O)[C@H]1CC[C@H]2[C@@H]3CC[C@H]4C[C@](C)(O)CC[C@]4(C)[C@H]3CC[C@]12C`: the Potency result in assay [1] and in assay [2] was “inactive” throughout.

Regarding `N#Cc1ccccc1Cl`, the Potency result in assay [1] and in assay [2] was “inactive” in each case.

Consider `CC(C)CCCCCCCOC(=O)c1ccccc1C(=O)OCCCCCCCC(C)C`, for which the Potency entry in assay [1] and in assay [2] was “inactive” each time.

For the compound `COc1cccc([C@@]2(O)CCCC[C@@H]2CN(C)C)c1`, the Potency result in assay [1] and in assay [2] was “inactive” each time.

Consider `CC(Oc1ccc(Oc2ncc(C(F)(F)F)cc2Cl)cc1)C(=O)O` (configuration not stated), for which the Potency result in assay [1] and in assay [2] was “inactive” each time.

As to `C=COCCCl`, the Potency entry in assay [1] and in assay [2] was “inactive” each time.

Regarding `CCC(C)c1cc(C(C)(C)C)cc(-n2nc3ccccc3n2)c1O` (configuration not stated), the Potency result in assay [1] and in assay [2] was “inactive” in each case.

For the compound `CCCCN(CCCCO)N=O`, the Potency entry in assay [1] and in assay [2] was “inactive” in each case.

For `c1ccc2c(c1)CCNC2`, the Potency result in assay [1] and in assay [2] was “inactive” throughout.

As for `Cc1c(F)c(F)c(COC(=O)C2C(/C=C(\Cl)C(F)(F)F)C2(C)C)c(F)c1F` (configuration not stated), the Potency entry in assay [1] and in assay [2] was “inactive” in each case.

`O=C(O)c1cc(I)cc(I)c1I`: the Potency entry in assay [1] and in assay [2] was “inactive” throughout.

With `CCCCN(CCCC)N=O`, the Potency result in assay [1] and in assay [2] was “inactive” throughout.

For `CC(Cc1ccccc1)NCCn1cnc2c1c(=O)n(C)c(=O)n2C` (configuration not stated), the Potency entry in assay [1] and in assay [2] was “inactive” each time.

These data come from PubChem BioAssay (Tox21).
